Screening results as filed in PubChem.
CD40 NFkB inh = CD40 pathway inhibition in BL2 cells. BL2 NF-kB luciferase reporter, CD40L-induced, 4 h. 83,000 compounds, 0.94% hits. inhibition, % at 10 µM;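 active = mean inhibition of at least 50% with a set share of replicates also reaching that level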
Large screens that a line does not name were inactive; [ ] = dose if it differs, or a comment. This excerpt belongs to a sample that is enriched for hits.

COc1ccccc1-c1ccc2n(c1=O)C[C@@H]1[C@@H](CO)[C@H](C(=O)NC3CCC3)N(C(=O)NC(C)C)[C@H]21	none
COc1ccc(NC(=O)N2C[C@@H]3N[C@H](C2)C3c2ccc(-c3cccc(OC)c3)cc2)cc1 (stereo not given in full)	none
S=C(N/N=C1\CCc2ccccc21)NC1CCCCC1	CD40 NFkB inh 62
Cc1ccc(C2(C)NC(=O)N(CC(=O)Nc3cccnc3Cl)C2=O)cc1 (stereo not given)	CD40 NFkB inh 25.5
C=C1CC(COc2cc(=O)oc3ccccc23)(c2ccccc2)OC1=O (stereo not given)	none
Cc1cc(C(=O)COC(=O)c2ccc(O)cc2)c(C)n1CC1CCCO1 (stereo not given)	none
CN(C)C(=O)[C@H]1[C@H](CO)[C@H]2Cn3c(ccc(-c4ccc(F)cc4)c3=O)[C@@H]1N2CCc1ccccc1	none
O=C(O)c1cccc2cccnc12	none
CS(=O)(=O)N1[C@@H](C#N)[C@H](c2ccc(-c3ccccc3F)cc2)[C@@H]1CO	none
COc1ccccc1CN1[C@@H]2Cn3c(cccc3=O)[C@H]1[C@@H](C(=O)N1CCc3ccccc3C1)[C@@H]2CO	none
Cc1ccc(-c2nnc(NC(=O)c3ccc([N+](=O)[O-])o3)o2)c(C)c1	none
c1ccc(-c2ccc(-c3ccccn3)nn2)nc1	CD40 NFkB inh 52.1
CN(C[C@@H]1[C@H](c2ccccc2)[C@@H](CO)N1C(=O)C1CC1)C(=O)c1ccccn1	none
COc1cccc(NC(=O)N(C)C[C@@H]2Oc3ncc(/C=C/c4ccccc4)cc3C(=O)N([C@@H](C)CO)C[C@@H]2C)c1	none
CCOC(=O)c1c(C)c(C(=O)N2CCN(c3ccccc3)CC2)c(C)n1C	none
Cc1ccc(S(=O)(=O)N(C)C[C@H]2Oc3c(NS(=O)(=O)c4ccccc4)cccc3C(=O)N([C@@H](C)CO)C[C@@H]2C)cc1	none
CCN1C(=O)C(CC(=O)Nc2ccc(F)cc2)N(Cc2ccco2)C1=S (stereo not given)	CD40 NFkB inh 37.2
CC(C)NC(=O)N1[C@@H]2c3ccc(-c4ccccc4F)c(=O)n3C[C@@H]2[C@@H](CO)[C@@H]1C(=O)NC1CCC1	none
S=C(NC1CC1)N1CCc2ccccc2C1	none
Cc1ccc(S(=O)(=O)CC(=O)N2CCN(c3ccc([N+](=O)[O-])cc3)CC2)cc1	none
CCC(=O)N1Cc2cc(C(=O)N3CCCCC3)nc(-c3cccc(-c4cccnc4)c3)c2[C@H]1CCO	none
C[C@H]1CN([C@@H](C)CO)C(=O)c2c(c3ccccc3n2C)-c2ccccc2CO[C@@H]1CN(C)S(=O)(=O)c1ccccc1	none
O=C(c1ccccc1)c1ccc(C(=O)N2CCCC(C(F)(F)F)C2)cc1 (stereo not given)	none
C/C(=N/NC(=O)c1ccccn1)c1ccco1	none
CC(C)(C)c1cc(/C=C(\C#N)C(N)=S)cc(C(C)(C)C)c1O	CD40 NFkB inh 56[25 µM]
COC(=O)CNC(=O)c1cccc(Cl)c1	none
CNC[C@@H]1OCCCC[C@@H](C)Oc2ccc(NC(=O)Nc3ccc(C(F)(F)F)cc3)cc2C(=O)N([C@H](C)CO)C[C@H]1C	none
Cc1nc2sccn2c(=O)c1CCN1CCC(=C(c2ccc(F)cc2)c2ccc(F)cc2)CC1	CD40 NFkB inh 27.5
CCCNC(=O)[C@H]1N[C@H]2c3ccc(-c4cccc(F)c4)c(=O)n3C[C@H]2[C@@H]1CO	none
CC(=O)N1[C@@H]2c3ccc(-c4ccccc4F)c(=O)n3C[C@H]1[C@H](CO)[C@H]2C(=O)N1CCOCC1	none
O=C(CCN1CCC(c2ccccc2)C1)c1cccs1 (stereo not given)	none
Cc1onc(-c2ccccc2)c1-c1nc2ccccc2c(=O)o1	CD40 NFkB inh 56
CCCC(=O)N1CC2(CCN(S(=O)(=O)CC)CC2)c2c(n(C)c3cc(OC)ccc23)[C@H]1CO	none
COc1cccc(-c2ccc(C3[C@H]4CNC[C@@H]3N4Cc3ccc4c(c3)OCO4)cc2)c1 (stereo not given in full)	none
O=C(NC[C@H]1N[C@H](CO)[C@@H]1c1ccc(-c2cncnc2)cc1)C1CCCC1	none
CCCSc1nc(C)c2cc(C)cc(C)c2n1	none
C[C@H]1CN([C@@H](C)CO)C(=O)c2c(c3ccccc3n2C)-c2ccccc2CO[C@H]1CN(C)Cc1cccc(F)c1	none
C[C@@H]1CN([C@@H](C)CO)C(=O)Cc2cc(NC(=O)Cc3cn(C)c4ccccc34)ccc2O[C@@H]1CN(C)C(=O)Nc1ccccc1	none
CCSC1=NC(C)(C)C=C(C)N1	none
COc1ccc(CNC(=O)C[C@H]2C[C@@H]3c4cc(NC(=O)NC5CCCC5)ccc4O[C@@H]3[C@@H](CO)O2)cc1	none
O=C(NCC(F)(F)F)[C@@H]1[C@@H](CO)[C@@H]2Cn3c(cccc3=O)[C@H]1N2C(=O)C1CCC1	none
c1ccc2oc(C3=NNC(=NC4CC4)SC3)cc2c1	CD40 NFkB inh 66
CC(C)(C)[C@H](N)C(=O)N[C@H]1CCC2C3CC=C4C[C@@H](O)CC[C@]4(C)C3CC[C@@]21C (stereo not given in full)	CD40 NFkB inh 103.3
CC1(c2ccc(OC(F)F)cc2)NC(=O)N(CC(=O)Nc2cccnc2Cl)C1=O (stereo not given)	none
COC(=O)c1ccc(CSc2nc3ccccc3c(=O)n2-c2ccccc2)o1	none
C[C@@H]1CN(C)C(=O)Cc2cc(N)ccc2O[C@H]1CN(C)S(C)(=O)=O	none
